In PubChem BioAssay (NCI):
“And” between values parts separate entries of the source, which are not always exact repeats. Equal values may be shown once. The panel holds about 79,000 compounds, 15% with a hit somewhere; the sample as a whole holds those more often. The source made the active and inactive calls. Rule as the data show it: active = growth inhibition above about 70%; inactive = the rest.

Key:
[1] = NCI Yeast Anticancer Drug Screen. Data for the rad52 strain (AID 147);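 also: 0% = growth of vehicle-treated control cultures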; details: S. cerevisiae rad52 mutant growth inhibition, hits give high values
How it was run: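 Screen used a yeast mutant impaired in DNA repair. After compound exposure, growth was measured. Values reflect inhibition compared with vehicle-treated cells.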

[2] = NCI Yeast Anticancer Drug Screen. Data for the wt1 strain (AID 149);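 also: 0% = growth of vehicle-treated wt1 cultures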; details: S. cerevisiae wt1 strain (SPY 50644) growth inhibition, hits give high values
How it was run: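 Yeast wt1 strain exposed to compounds; growth inhibition measured relative to vehicle-treated controls.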

[3] = NCI Yeast Anticancer Drug Screen. Data for the rad50EPP+ strain (AID 151);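 also: 0% = growth of vehicle-treated control cultures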; details: S. cerevisiae rad50 mutant strain, hits give high values
How it was run: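 Exposing the rad50EPP+ strain to each compound, growth was compared with vehicle-only cultures to give inhibition.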

[4] = NCI Yeast Anticancer Drug Screen. Data for the mgt1 strain (AID 153); details: S. cerevisiae mgt1 mutant growth inhibition, hits give high values
How it was run: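 Genetically defined yeast (mgt1) treated with compound; inhibition of growth expressed against vehicle-treated controls.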

[5] = NCI Yeast Anticancer Drug Screen. Data for the rad50 strain (AID 155);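 also: 0% = growth of vehicle-only cultures of the same strain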; details: S. cerevisiae rad50 strain growth inhibition, hits give high values
How it was run: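 Yeast carrying a defined DNA repair defect were exposed to test compounds, and growth was compared with vehicle-treated controls to give percent inhibition.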

[6] = NCI Yeast Anticancer Drug Screen. Data for the mec2-1 strain (AID 157); details: S. cerevisiae mec2-1 strain, hits give high values
How it was run: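 Readout is yeast growth inhibition, normalised to vehicle-treated controls, in the mec2-1 strain exposed to compound.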

[7] = NCI Yeast Anticancer Drug Screen. Data for the rad14 strain (AID 159);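 also: 0% = growth of vehicle-treated control cultures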; details: S. cerevisiae rad14 strain growth inhibition, hits give high values
How it was run: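 Yeast cells carrying a defined DNA-repair defect were exposed to compounds, and growth inhibition was calculated relative to vehicle-treated control cultures.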

[8] = NCI Yeast Anticancer Drug Screen. Data for the sgs1 mgt1 strain (AID 161);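 also: 0% = growth of cultures given vehicle only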; details: S. cerevisiae sgs1 mgt1 strain, hits give high values
How it was run: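 Percent growth inhibition was derived by comparing compound-exposed mutant yeast with vehicle-exposed cultures. The strain carries alterations in DNA damage repair.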

[9] = NCI Yeast Anticancer Drug Screen. Data for the CLN2oe strain (AID 163);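 also: 0% = growth of vehicle-only control cultures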; details: S. cerevisiae CLN2oe strain, hits give high values
How it was run: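 Values reflect how much compound exposure reduced yeast growth, referenced to vehicle-exposed cells. Assay organism is a strain with a defined genetic change affecting cell-cycle control.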

[10] = NCI Yeast Anticancer Drug Screen. Data for the cln2 rad14 strain (AID 165);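 also: 0% = growth equal to vehicle treated cultures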; details: S. cerevisiae cln2 rad14 strain, hits give high values
How it was run: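 Relative to vehicle controls, growth inhibition of compound-treated cln2 rad14 yeast was recorded.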

[11] = NCI Yeast Anticancer Drug Screen. Data for the bub3 strain (AID 167); details: S. cerevisiae bub3 mutant strain, hits give high values
How it was run: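 Compounds were applied to a genetically altered yeast strain carrying a cell-cycle control defect. Growth inhibition was scored against vehicle-treated controls.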

[12] = NCI Yeast Anticancer Drug Screen. Data for the wt2 strain (AID 169);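 also: 0% = growth of vehicle-treated yeast cultures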; details: S. cerevisiae wt2 strain growth inhibition, hits give high values
How it was run: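 Values express reduction in yeast growth under compound treatment, referenced to vehicle-treated cells.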

[13] = NCI Yeast Anticancer Drug Screen. Data for the mlh1 rad18 strain (AID 175); details: S. cerevisiae mlh1 rad18 strain growth inhibition, hits give high values
How it was run: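 Test agents were incubated with a yeast strain of defined genotype (DNA damage repair defect). Inhibition of growth was derived by comparison with vehicle-exposed cultures.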

[14] = NCI Yeast Anticancer Drug Screen. Data for the rad18 strain (AID 177); details: S. cerevisiae rad18 mutant growth inhibition, hits give high values
How it was run: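 A genetically defined yeast mutant impaired in DNA damage repair was treated with test compounds, then its growth was measured against cultures receiving vehicle alone.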

[15] = NCI Yeast Anticancer Drug Screen. Data for the mlh1 strain (AID 171);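 also: 0% = growth of vehicle-treated control cultures of the same strain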; details: S. cerevisiae mlh1 strain growth inhibition, hits give high values
How it was run: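 Steps: expose the defined-mutant yeast strain to compound; expose a parallel culture to vehicle; measure growth; express compound effect as inhibition relative to the vehicle culture.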

[16] = NCI Yeast Anticancer Drug Screen. Data for the sgs1 strain (AID 173);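 also: 0% = growth of vehicle-only control cultures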; details: S. cerevisiae sgs1 mutant, hits give high values
How it was run: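 Treat defined-mutant yeast with compound; measure growth; calculate inhibition relative to vehicle-treated cells.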

[17] = at 5.0 µM (retest, dose inferred, filed as 0.5)
[18] = at 50.0 µM (retest, dose inferred, filed as 5.0)

Measured: growth inhibition

O=C(NNC(=O)OCC(Cl)(Cl)Cl)OCC(Cl)(Cl)Cl
inactive: [1]; at 1.2 µM 0% | [1]; at 3.7 µM 0% | [1]; at 11.0 µM 2% | [1]; at 33.0 µM 2% | [1]; at 100.0 µM 31% | [2]; at 1.2 µM -1% | [2]; at 3.7 µM -2% | [2]; at 11.0 µM -3% | [2]; at 33.0 µM -3% | [2]; at 100.0 µM 11% | [3]; at 1.2 µM 0% | [3]; at 3.7 µM -2% | [3]; at 11.0 µM -1% | [3]; at 33.0 µM 0% | [3]; at 100.0 µM 11% | [4]; at 1.2 µM 0% | [4]; at 3.7 µM -4% | [4]; at 11.0 µM 48% | [5]; at 1.2 µM -1% | [5]; at 3.7 µM 0% | [5]; [17] -12% | [5]; at 11.0 µM 0% | [5]; at 33.0 µM 1% | [5]; [18] 1% | [5]; at 50.0 µM 20.6% | [5]; at 100.0 µM 23% | [6]; at 1.2 µM -6% | [6]; at 3.7 µM -8% | [6]; [17] -6% | [6]; at 11.0 µM -4% | [6]; at 33.0 µM 4% | [6]; [18] 6% | [6]; at 50.0 µM 20.9% | [6]; at 100.0 µM 32% | [7]; at 1.2 µM 1% | [7]; at 3.7 µM 1% | [7]; at 11.0 µM 3% | [7]; at 33.0 µM 6% | [7]; at 100.0 µM 26% | [8]; [17] 0% | [9]; at 1.2 µM -1% | [9]; at 3.7 µM -5% | [9]; at 11.0 µM -2% | [9]; at 33.0 µM 9% | [9]; at 100.0 µM 38% | [10]; [17] 4% | [10]; [18] 11% | [10]; at 50.0 µM -12.9% | [11]; at 1.2 µM -3% | [11]; at 3.7 µM -8% | [11]; [17] -5% | [11]; at 11.0 µM -6% | [11]; at 33.0 µM -4% | [11]; [18] 7% | [11]; at 50.0 µM 6.9% | [11]; at 100.0 µM 20% | [12]; at 1.2 µM -2% | [12]; at 3.7 µM -4% | [12]; at 11.0 µM 29% | [13]; [17] -1% | [13]; [18] 3% | [13]; at 50.0 µM 0.3% | [14]; at 1.2 µM -1% | [14]; at 3.7 µM 0% | [14]; at 11.0 µM 3% | [14]; at 33.0 µM 13% | [14]; at 100.0 µM 53%
active: [4]; at 33.0 µM 91% | [4]; at 100.0 µM 97% | [8]; [18] 96% | [8]; at 50.0 µM 90.3% | [12]; at 33.0 µM 89% | [12]; at 100.0 µM 96%

CN(C)CCSC1=Nc2ccc(Cl)cc2C(c2ccccc2Cl)=NC1
inactive: [1]; at 1.2 µM -1% | [1]; at 3.7 µM -8% | [1]; at 11.0 µM 3% | [1]; at 33.0 µM 4% | [1]; at 100.0 µM 51% | [2]; at 1.2 µM -1% | [2]; at 3.7 µM -1% | [2]; at 11.0 µM 0% | [2]; at 33.0 µM 2% | [2]; at 100.0 µM -1% | [3]; at 1.2 µM -3% | [3]; at 3.7 µM -2% | [3]; at 11.0 µM -2% | [3]; at 33.0 µM -3% | [3]; at 100.0 µM 0% | [4]; at 1.2 µM -2% | [4]; at 3.7 µM -1% | [4]; at 11.0 µM 0% | [4]; at 33.0 µM 6% | [4]; at 100.0 µM 66% | [5]; at 1.2 µM -1% | [5]; at 3.7 µM 2% | [5]; [17] 12% | [5]; at 11.0 µM 2% | [5]; at 33.0 µM 8% | [5]; [18] 47% | [5]; at 50.0 µM 61.8% and 39.5% | [5]; at 100.0 µM 51% | [6]; at 1.2 µM -2% | [6]; at 3.7 µM -2% | [6]; [17] 3% | [6]; at 11.0 µM 0% | [6]; at 33.0 µM 9% | [6]; [18] 12% | [6]; at 50.0 µM -4.25% and -24.8% | [6]; at 100.0 µM 33% | [7]; at 1.2 µM 0% | [7]; at 3.7 µM 4% | [7]; at 11.0 µM 17% | [7]; at 33.0 µM 45% | [8]; [17] 11% | [8]; [18] 47% | [8]; at 50.0 µM 50% and 24.2% | [9]; at 1.2 µM -1% | [9]; at 3.7 µM -1% | [9]; at 11.0 µM 4% | [9]; at 33.0 µM 15% | [9]; at 100.0 µM 24% | [10]; [17] 4% | [10]; [18] 8% | [10]; at 50.0 µM 15.7% and -4.25% | [11]; at 1.2 µM -1% | [11]; at 3.7 µM -3% | [11]; [17] 0% | [11]; at 11.0 µM -3% | [11]; at 33.0 µM 9% | [11]; [18] 52% | [11]; at 50.0 µM 61.9% and 10.9% | [11]; at 100.0 µM 50% | [15]; at 1.2 µM -1% | [15]; at 3.7 µM -4% | [15]; at 11.0 µM -1% | [15]; at 33.0 µM -27% | [15]; at 100.0 µM 64% | [16]; at 1.2 µM -2% | [16]; at 3.7 µM -1% | [16]; at 11.0 µM 0% | [16]; at 33.0 µM 16% | [13]; [17] 4% | [13]; [18] 28% | [13]; at 50.0 µM 40.2% and 7.1% | [14]; at 1.2 µM -2% | [14]; at 3.7 µM -1% | [14]; at 11.0 µM 6% | [14]; at 33.0 µM 15% | [14]; at 100.0 µM 47%
active: [7]; at 100.0 µM 75% | [16]; at 100.0 µM 70%
